Results published in the supplement of paper PMC10037445.
The full ranking holds about 2,900 compounds; the median of “NF-kB SEAP reporter activity, fold change vs agonist alone” is about 0.99, and the highest 2% start at about 2.6. The sample as a whole holds a higher share of the highest values than the screen did.

Key:
RAW-Dual [1] = experiment: NF-kB SEAP reporter activity, fold change vs agonist alone; cytotoxicity flag (confluency mask): not cytotoxic; higher = enhanced NF-kB activity
Summary of the method: (§1)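 RAW-Dual macrophages (50,000 cells/well in DMEM, 384-well plates) received 50 nL of library stock by pin tool, then a PRR agonist 1 h later, and were kept at 37 °C, 5% CO2. After 20 hours, supernatant was read for IRF by QuantiLuc luminescence and for NF-κB by QuantiBlue absorbance at 620 nm. Reporter activity is fold change over agonist-alone wells. Cytotoxic wells had IncuCyte confluency below 70% of agonist controls in both mask sets.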

RAW-Dual [2] = experiment: NF-kB SEAP reporter activity, fold change vs agonist alone; higher = enhanced NF-kB activity
Summary of the method: as §1

RAW-Dual [3] = experiment: NF-kB SEAP reporter activity, fold change vs agonist alone; cytotoxicity flag (confluency mask): cytotoxic (confluency <70% of control); higher = enhanced NF-kB activity
Summary of the method: as §1

[4] = agonist: ODN 1826 (TLR9) 0.5 ug/mL
[5] = agonist: Pam2CSK4 (TLR2/6) 0.1 ug/mL
[6] = agonist: Pam3CSK4 (TLR2/1) 0.1 ug/mL
[7] = library stock concentration (final ~1000-fold dilution): 10 mM, cytotoxicity flag (confluency mask): not cytotoxic, agonist: Imiquimod (TLR7) […]
[8] = library stock concentration (final ~1000-fold dilution): 10 mM, cytotoxicity flag (confluency mask): not cytotoxic, agonist: MPLA (TLR4) […]
[9] = library stock concentration (final ~1000-fold dilution): 10 mM water, cytotoxicity flag (confluency mask): not cytotoxic, agonist: MPLA (TLR4) […]
[10] = library stock concentration (final ~1000-fold dilution): 10 mM, cytotoxicity flag (confluency mask): cytotoxic (confluency <70% of control), agonist: Imiquimod (TLR7) […]
[11] = library stock concentration (final ~1000-fold dilution): 10 mM, cytotoxicity flag (confluency mask): cytotoxic (confluency <70% of control), agonist: MPLA (TLR4) […]

Compound: Cc1c(C(=O)Nc2ccc(N3CC(C)OC(C)C3)nc2)cccc1-c1ccc(OC(F)(F)F)cc1 (stereo not given) (library stock concentration (final ~1000-fold dilution): 10 mM)
- NF-kB SEAP reporter activity (RAW-Dual [1]; agonist: LPS (TLR4) 0.1 ug/mL): 1.13
- NF-kB SEAP reporter activity (RAW-Dual [1]; [4]): 1.35
- NF-kB SEAP reporter activity (RAW-Dual [1]; [5]): 0.839
- NF-kB SEAP reporter activity (RAW-Dual [1]; [6]): 1.12

Compound: Cc1c(C(=O)Nc2ccc(N3CC(C)OC(C)C3)nc2)cccc1-c1ccc(OC(F)(F)F)cc1 (stereo not given)
- NF-kB SEAP reporter activity (RAW-Dual [2]; [7]): 0.808
- NF-kB SEAP reporter activity (RAW-Dual [2]; [8]): 0.657

Compound: N=C(N)NCCN1CCCCCCC1.O=S(=O)(O)O (library stock concentration (final ~1000-fold dilution): 10 mM water)
- NF-kB SEAP reporter activity (RAW-Dual [1]; agonist: LPS (TLR4) 0.1 ug/mL): 1.13
- NF-kB SEAP reporter activity (RAW-Dual [1]; [4]): 1.05
- NF-kB SEAP reporter activity (RAW-Dual [1]; [5]): 1.06
- NF-kB SEAP reporter activity (RAW-Dual [1]; [6]): 0.972

Compound: N=C(N)NCCN1CCCCCCC1.O=S(=O)(O)O
- NF-kB SEAP reporter activity (RAW-Dual [2]; [9]): 1.05

Compound: CC1CC(=O)Nc2cccc(-c3ccc4c(c3)c(-c3cnn(C)c3)nn4C)c2N1 (stereo not given) (library stock concentration (final ~1000-fold dilution): 10 mM)
- NF-kB SEAP reporter activity (RAW-Dual [1]; agonist: LPS (TLR4) 0.1 ug/mL): 3.26
- NF-kB SEAP reporter activity (RAW-Dual [1]; [4]): 2.08
- NF-kB SEAP reporter activity (RAW-Dual [1]; [5]): 0.673
- NF-kB SEAP reporter activity (RAW-Dual [1]; [6]): 1.28

Compound: CC1CC(=O)Nc2cccc(-c3ccc4c(c3)c(-c3cnn(C)c3)nn4C)c2N1 (stereo not given)
- NF-kB SEAP reporter activity (RAW-Dual [2]; [7]): 1.46
- NF-kB SEAP reporter activity (RAW-Dual [2]; [8]): 2.15

Compound: Cc1nc[nH]c1CN1CCc2c(c3ccccc3n2C)C1=O.Cl
- NF-kB SEAP reporter activity (RAW-Dual [2]; library stock concentration (final ~1000-fold dilution): 2 mM water, cytotoxicity flag (confluency mask): not cytotoxic, agonist: MPLA (TLR4) […]): 1.06

Compound: Cc1nc[nH]c1CN1CCc2c(c3ccccc3n2C)C1=O.Cl (library stock concentration (final ~1000-fold dilution): 2 mM water)
- NF-kB SEAP reporter activity (RAW-Dual [1]; agonist: LPS (TLR4) 0.1 ug/mL): 1.14
- NF-kB SEAP reporter activity (RAW-Dual [1]; [4]): 1.09
- NF-kB SEAP reporter activity (RAW-Dual [1]; [5]): 1.15
- NF-kB SEAP reporter activity (RAW-Dual [1]; [6]): 0.961

Compound: NC(CSCCCO)C(=O)O (stereo not given)
- NF-kB SEAP reporter activity (RAW-Dual [2]; library stock concentration (final ~1000-fold dilution): 10 mM water, cytotoxicity flag (confluency mask): not cytotoxic, agonist: Imiquimod (TLR7) […]): 0.937
- NF-kB SEAP reporter activity (RAW-Dual [2]; [9]): 1.04

Compound: NC(CSCCCO)C(=O)O (stereo not given) (library stock concentration (final ~1000-fold dilution): 10 mM water)
- NF-kB SEAP reporter activity (RAW-Dual [1]; agonist: LPS (TLR4) 0.1 ug/mL): 1.11
- NF-kB SEAP reporter activity (RAW-Dual [1]; [4]): 1.09
- NF-kB SEAP reporter activity (RAW-Dual [1]; [5]): 1.22
- NF-kB SEAP reporter activity (RAW-Dual [1]; [6]): 1.09

Compound: C=CC1(C)CC(OC(=O)CSC(C)(C)CNC(=O)C(N)C(C)C)C2(C)C(C)CCC3(CCC(=O)C32)C(C)C1O.Cl (stereo not given)
- NF-kB SEAP reporter activity (RAW-Dual [2]; [7]): 0.86
- NF-kB SEAP reporter activity (RAW-Dual [2]; [8]): 1.25

Compound: C=CC1(C)CC(OC(=O)CSC(C)(C)CNC(=O)C(N)C(C)C)C2(C)C(C)CCC3(CCC(=O)C32)C(C)C1O.Cl (stereo not given) (library stock concentration (final ~1000-fold dilution): 10 mM)
- NF-kB SEAP reporter activity (RAW-Dual [1]; agonist: LPS (TLR4) 0.1 ug/mL): 1.22
- NF-kB SEAP reporter activity (RAW-Dual [1]; [4]): 0.971
- NF-kB SEAP reporter activity (RAW-Dual [1]; [5]): 0.669
- NF-kB SEAP reporter activity (RAW-Dual [1]; [6]): 0.845

Compound: CCCCCCCCCCCCCCCC(=O)NC(CCSC)C(=O)NCC(=O)NC(Cc1ccc(O)cc1)C(=O)NC(CCC(N)=O)C(=O)NC(CCCCN)C(=O)NC(CCCCN)C(=O)NC(CC(C)C)C(=O)NC(CCCNC(=N)N)C(=O)NC(CO)C(=O)NC(CCSC)C(=O)NC(C(=O)NC(CC(=O)O)C(=O)NC(CCCCN)C(=O)NC(Cc1ccc(O)cc1)C(=O)NC(CCCNC(=N)N)C(=O)NC(CC(C)C)C(=O)O)C(C)O (stereo not given) (library stock concentration (final ~1000-fold dilution): 10 mM)
- NF-kB SEAP reporter activity (RAW-Dual [3]; agonist: LPS (TLR4) 0.1 ug/mL): 0.885
- NF-kB SEAP reporter activity (RAW-Dual [3]; [4]): 0.714
- NF-kB SEAP reporter activity (RAW-Dual [3]; [5]): 0.614
- NF-kB SEAP reporter activity (RAW-Dual [3]; [6]): 0.68

Compound: CCCCCCCCCCCCCCCC(=O)NC(CCSC)C(=O)NCC(=O)NC(Cc1ccc(O)cc1)C(=O)NC(CCC(N)=O)C(=O)NC(CCCCN)C(=O)NC(CCCCN)C(=O)NC(CC(C)C)C(=O)NC(CCCNC(=N)N)C(=O)NC(CO)C(=O)NC(CCSC)C(=O)NC(C(=O)NC(CC(=O)O)C(=O)NC(CCCCN)C(=O)NC(Cc1ccc(O)cc1)C(=O)NC(CCCNC(=N)N)C(=O)NC(CC(C)C)C(=O)O)C(C)O (stereo not given)
- NF-kB SEAP reporter activity (RAW-Dual [2]; [10]): 1.02
- NF-kB SEAP reporter activity (RAW-Dual [2]; [11]): 1.02

Compound: COc1ccc(Oc2cc(NCCC(F)(F)F)c3ncc(-c4ccc(C(=O)NC5CC5)c(C)c4)n3n2)c(F)c1F
- NF-kB SEAP reporter activity (RAW-Dual [2]; [7]): 1.19
- NF-kB SEAP reporter activity (RAW-Dual [2]; [8]): 1.32

Compound: COc1ccc(Oc2cc(NCCC(F)(F)F)c3ncc(-c4ccc(C(=O)NC5CC5)c(C)c4)n3n2)c(F)c1F (library stock concentration (final ~1000-fold dilution): 10 mM)
- NF-kB SEAP reporter activity (RAW-Dual [1]; agonist: LPS (TLR4) 0.1 ug/mL): 2.44
- NF-kB SEAP reporter activity (RAW-Dual [1]; [4]): 1.78
- NF-kB SEAP reporter activity (RAW-Dual [1]; [5]): 0.636
- NF-kB SEAP reporter activity (RAW-Dual [1]; [6]): 0.913

Compound: COc1cccc(CCc2ccccc2OCC(CN(C)C)OC(=O)CCC(=O)O)c1.Cl (stereo not given) (library stock concentration (final ~1000-fold dilution): 10 mM)
- NF-kB SEAP reporter activity (RAW-Dual [1]; agonist: LPS (TLR4) 0.1 ug/mL): 1.33
- NF-kB SEAP reporter activity (RAW-Dual [1]; [4]): 0.733
- NF-kB SEAP reporter activity (RAW-Dual [1]; [5]): 1.03
- NF-kB SEAP reporter activity (RAW-Dual [1]; [6]): 0.924

Compound: COc1cccc(CCc2ccccc2OCC(CN(C)C)OC(=O)CCC(=O)O)c1.Cl (stereo not given)
- NF-kB SEAP reporter activity (RAW-Dual [2]; [7]): 1.22
- NF-kB SEAP reporter activity (RAW-Dual [2]; [8]): 1.03

Compound: Cc1cc(C)cc(C(=O)NOCCCCCC(=O)NO)c1
- NF-kB SEAP reporter activity (RAW-Dual [2]; [10]): 1.41
- NF-kB SEAP reporter activity (RAW-Dual [2]; [11]): 2.74

Compound: Cc1cc(Cl)ccc1OCCCC(=O)NO (library stock concentration (final ~1000-fold dilution): 10 mM)
- NF-kB SEAP reporter activity (RAW-Dual [1]; agonist: LPS (TLR4) 0.1 ug/mL): 1.51
- NF-kB SEAP reporter activity (RAW-Dual [1]; [4]): 0.823
- NF-kB SEAP reporter activity (RAW-Dual [1]; [5]): 0.939
- NF-kB SEAP reporter activity (RAW-Dual [1]; [6]): 0.726

Compound: Cc1cc(Cl)ccc1OCCCC(=O)NO
- NF-kB SEAP reporter activity (RAW-Dual [2]; [7]): 1.35
- NF-kB SEAP reporter activity (RAW-Dual [2]; [8]): 1.31

Compound: Cc1cc(C)cc(C(=O)NOCCCCCC(=O)NO)c1 (library stock concentration (final ~1000-fold dilution): 10 mM)
- NF-kB SEAP reporter activity (RAW-Dual [3]; agonist: LPS (TLR4) 0.1 ug/mL): 5.28
- NF-kB SEAP reporter activity (RAW-Dual [3]; [4]): 2.33
- NF-kB SEAP reporter activity (RAW-Dual [3]; [5]): 0.935
- NF-kB SEAP reporter activity (RAW-Dual [3]; [6]): 1.43

Compound: CNC(C)C(=O)NC1CN(C(=O)CC(C)C)CCC2CCC(C(=O)NC(c3ccccc3)c3ccccc3)N2C1=O (stereo not given) (library stock concentration (final ~1000-fold dilution): 10 mM)
- NF-kB SEAP reporter activity (RAW-Dual [1]; agonist: LPS (TLR4) 0.1 ug/mL): 0.854
- NF-kB SEAP reporter activity (RAW-Dual [1]; [4]): 1.1
- NF-kB SEAP reporter activity (RAW-Dual [1]; [5]): 0.925
- NF-kB SEAP reporter activity (RAW-Dual [1]; [6]): 1.08

Compound: CNC(C)C(=O)NC1CN(C(=O)CC(C)C)CCC2CCC(C(=O)NC(c3ccccc3)c3ccccc3)N2C1=O (stereo not given)
- NF-kB SEAP reporter activity (RAW-Dual [2]; [7]): 0.948
- NF-kB SEAP reporter activity (RAW-Dual [2]; [8]): 0.82
